From the supplement of paper PMC11732987, “Enantioselective OTUD7B fragment discovery through chemoproteomics screening and high-throughput optimisation” (Communications Chemistry, 2025)

Legend:
Assay in all cases: log2 ratio of Biotin-Ahx-Ub-VS probe labelling (fragment/DMSO); higher = less target engagement (more negative = stronger competition), active = hit call of the paper (q ≤ 0.05, log2 ratio ≤ -1)
Settings in all cases: compound concentration: 200 uM; treatment time: 3 h
USP19 = biological target: T1, USP19 (UniProt O94966)
T1 sequence (whole entry): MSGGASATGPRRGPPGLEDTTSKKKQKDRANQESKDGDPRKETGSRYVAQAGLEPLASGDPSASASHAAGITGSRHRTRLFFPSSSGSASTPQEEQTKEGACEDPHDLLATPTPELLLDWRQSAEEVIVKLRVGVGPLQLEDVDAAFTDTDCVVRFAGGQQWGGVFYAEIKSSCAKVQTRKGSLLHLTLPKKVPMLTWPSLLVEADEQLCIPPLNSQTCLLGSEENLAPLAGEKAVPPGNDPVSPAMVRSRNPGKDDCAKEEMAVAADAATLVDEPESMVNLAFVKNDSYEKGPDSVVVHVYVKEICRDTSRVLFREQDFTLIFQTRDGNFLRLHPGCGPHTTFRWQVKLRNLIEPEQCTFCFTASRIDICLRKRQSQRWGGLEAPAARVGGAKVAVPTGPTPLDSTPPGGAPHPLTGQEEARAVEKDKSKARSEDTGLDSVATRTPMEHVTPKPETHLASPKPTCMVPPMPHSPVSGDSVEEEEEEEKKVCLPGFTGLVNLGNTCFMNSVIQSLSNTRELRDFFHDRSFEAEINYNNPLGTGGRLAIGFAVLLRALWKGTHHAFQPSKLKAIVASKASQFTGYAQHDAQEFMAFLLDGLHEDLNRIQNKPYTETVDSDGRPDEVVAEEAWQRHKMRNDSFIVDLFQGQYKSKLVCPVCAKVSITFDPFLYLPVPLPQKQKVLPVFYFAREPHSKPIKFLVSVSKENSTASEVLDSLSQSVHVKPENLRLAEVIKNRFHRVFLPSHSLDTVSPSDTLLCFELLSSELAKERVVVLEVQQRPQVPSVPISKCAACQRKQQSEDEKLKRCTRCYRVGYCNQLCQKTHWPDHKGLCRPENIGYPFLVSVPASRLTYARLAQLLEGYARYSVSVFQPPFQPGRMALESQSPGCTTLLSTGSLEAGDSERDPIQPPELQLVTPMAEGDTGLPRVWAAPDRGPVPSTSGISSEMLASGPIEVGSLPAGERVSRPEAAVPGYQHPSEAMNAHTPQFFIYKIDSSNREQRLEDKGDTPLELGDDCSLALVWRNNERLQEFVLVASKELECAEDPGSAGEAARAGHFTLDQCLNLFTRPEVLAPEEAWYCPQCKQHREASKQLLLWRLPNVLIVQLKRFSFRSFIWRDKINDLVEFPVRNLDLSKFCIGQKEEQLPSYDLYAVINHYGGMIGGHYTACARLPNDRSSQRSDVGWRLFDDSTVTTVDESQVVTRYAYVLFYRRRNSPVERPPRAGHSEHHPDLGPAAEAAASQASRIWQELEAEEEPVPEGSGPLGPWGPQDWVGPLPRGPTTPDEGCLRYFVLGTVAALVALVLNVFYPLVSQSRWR
How it was run: (§1)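 The table lists average log2 ratios of fragment over vehicle, from an unpaired t-test on global-median-normalised Spectronaut label-free quantities. Proteins with ≥2 unique peptides were used. Samples were HEK293T lysate (495 µg) treated in triplicate with fragment at 200 µM or vehicle for 3 h, then with Biotin-Ahx-Ub-VS (0.5 µM final) for 1 h, with labelled DUBs NeutrAvidin-enriched and run by diaPASEF LC-MS/MS.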

USP22 = biological target: T2, USP22 (UniProt Q9UPT9)
T2 sequence (whole entry): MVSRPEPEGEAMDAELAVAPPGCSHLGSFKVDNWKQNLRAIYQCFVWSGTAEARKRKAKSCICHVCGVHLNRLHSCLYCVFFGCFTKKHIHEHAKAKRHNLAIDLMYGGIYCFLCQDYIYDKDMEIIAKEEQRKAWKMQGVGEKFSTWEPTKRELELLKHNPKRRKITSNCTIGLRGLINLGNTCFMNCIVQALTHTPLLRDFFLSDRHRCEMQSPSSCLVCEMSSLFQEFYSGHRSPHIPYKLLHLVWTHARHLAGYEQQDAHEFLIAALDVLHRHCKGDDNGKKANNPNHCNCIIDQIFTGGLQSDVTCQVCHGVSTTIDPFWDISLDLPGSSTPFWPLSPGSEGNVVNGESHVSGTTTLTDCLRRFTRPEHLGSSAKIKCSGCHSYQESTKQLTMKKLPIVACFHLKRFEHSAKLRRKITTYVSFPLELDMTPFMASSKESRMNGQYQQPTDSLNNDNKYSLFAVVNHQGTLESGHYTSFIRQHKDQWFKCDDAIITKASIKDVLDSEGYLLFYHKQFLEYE
How it was run: as §1

USP24 = USP24 (UniProt Q9UPU5)
Sequence of USP24 (Q9UPU5 whole entry): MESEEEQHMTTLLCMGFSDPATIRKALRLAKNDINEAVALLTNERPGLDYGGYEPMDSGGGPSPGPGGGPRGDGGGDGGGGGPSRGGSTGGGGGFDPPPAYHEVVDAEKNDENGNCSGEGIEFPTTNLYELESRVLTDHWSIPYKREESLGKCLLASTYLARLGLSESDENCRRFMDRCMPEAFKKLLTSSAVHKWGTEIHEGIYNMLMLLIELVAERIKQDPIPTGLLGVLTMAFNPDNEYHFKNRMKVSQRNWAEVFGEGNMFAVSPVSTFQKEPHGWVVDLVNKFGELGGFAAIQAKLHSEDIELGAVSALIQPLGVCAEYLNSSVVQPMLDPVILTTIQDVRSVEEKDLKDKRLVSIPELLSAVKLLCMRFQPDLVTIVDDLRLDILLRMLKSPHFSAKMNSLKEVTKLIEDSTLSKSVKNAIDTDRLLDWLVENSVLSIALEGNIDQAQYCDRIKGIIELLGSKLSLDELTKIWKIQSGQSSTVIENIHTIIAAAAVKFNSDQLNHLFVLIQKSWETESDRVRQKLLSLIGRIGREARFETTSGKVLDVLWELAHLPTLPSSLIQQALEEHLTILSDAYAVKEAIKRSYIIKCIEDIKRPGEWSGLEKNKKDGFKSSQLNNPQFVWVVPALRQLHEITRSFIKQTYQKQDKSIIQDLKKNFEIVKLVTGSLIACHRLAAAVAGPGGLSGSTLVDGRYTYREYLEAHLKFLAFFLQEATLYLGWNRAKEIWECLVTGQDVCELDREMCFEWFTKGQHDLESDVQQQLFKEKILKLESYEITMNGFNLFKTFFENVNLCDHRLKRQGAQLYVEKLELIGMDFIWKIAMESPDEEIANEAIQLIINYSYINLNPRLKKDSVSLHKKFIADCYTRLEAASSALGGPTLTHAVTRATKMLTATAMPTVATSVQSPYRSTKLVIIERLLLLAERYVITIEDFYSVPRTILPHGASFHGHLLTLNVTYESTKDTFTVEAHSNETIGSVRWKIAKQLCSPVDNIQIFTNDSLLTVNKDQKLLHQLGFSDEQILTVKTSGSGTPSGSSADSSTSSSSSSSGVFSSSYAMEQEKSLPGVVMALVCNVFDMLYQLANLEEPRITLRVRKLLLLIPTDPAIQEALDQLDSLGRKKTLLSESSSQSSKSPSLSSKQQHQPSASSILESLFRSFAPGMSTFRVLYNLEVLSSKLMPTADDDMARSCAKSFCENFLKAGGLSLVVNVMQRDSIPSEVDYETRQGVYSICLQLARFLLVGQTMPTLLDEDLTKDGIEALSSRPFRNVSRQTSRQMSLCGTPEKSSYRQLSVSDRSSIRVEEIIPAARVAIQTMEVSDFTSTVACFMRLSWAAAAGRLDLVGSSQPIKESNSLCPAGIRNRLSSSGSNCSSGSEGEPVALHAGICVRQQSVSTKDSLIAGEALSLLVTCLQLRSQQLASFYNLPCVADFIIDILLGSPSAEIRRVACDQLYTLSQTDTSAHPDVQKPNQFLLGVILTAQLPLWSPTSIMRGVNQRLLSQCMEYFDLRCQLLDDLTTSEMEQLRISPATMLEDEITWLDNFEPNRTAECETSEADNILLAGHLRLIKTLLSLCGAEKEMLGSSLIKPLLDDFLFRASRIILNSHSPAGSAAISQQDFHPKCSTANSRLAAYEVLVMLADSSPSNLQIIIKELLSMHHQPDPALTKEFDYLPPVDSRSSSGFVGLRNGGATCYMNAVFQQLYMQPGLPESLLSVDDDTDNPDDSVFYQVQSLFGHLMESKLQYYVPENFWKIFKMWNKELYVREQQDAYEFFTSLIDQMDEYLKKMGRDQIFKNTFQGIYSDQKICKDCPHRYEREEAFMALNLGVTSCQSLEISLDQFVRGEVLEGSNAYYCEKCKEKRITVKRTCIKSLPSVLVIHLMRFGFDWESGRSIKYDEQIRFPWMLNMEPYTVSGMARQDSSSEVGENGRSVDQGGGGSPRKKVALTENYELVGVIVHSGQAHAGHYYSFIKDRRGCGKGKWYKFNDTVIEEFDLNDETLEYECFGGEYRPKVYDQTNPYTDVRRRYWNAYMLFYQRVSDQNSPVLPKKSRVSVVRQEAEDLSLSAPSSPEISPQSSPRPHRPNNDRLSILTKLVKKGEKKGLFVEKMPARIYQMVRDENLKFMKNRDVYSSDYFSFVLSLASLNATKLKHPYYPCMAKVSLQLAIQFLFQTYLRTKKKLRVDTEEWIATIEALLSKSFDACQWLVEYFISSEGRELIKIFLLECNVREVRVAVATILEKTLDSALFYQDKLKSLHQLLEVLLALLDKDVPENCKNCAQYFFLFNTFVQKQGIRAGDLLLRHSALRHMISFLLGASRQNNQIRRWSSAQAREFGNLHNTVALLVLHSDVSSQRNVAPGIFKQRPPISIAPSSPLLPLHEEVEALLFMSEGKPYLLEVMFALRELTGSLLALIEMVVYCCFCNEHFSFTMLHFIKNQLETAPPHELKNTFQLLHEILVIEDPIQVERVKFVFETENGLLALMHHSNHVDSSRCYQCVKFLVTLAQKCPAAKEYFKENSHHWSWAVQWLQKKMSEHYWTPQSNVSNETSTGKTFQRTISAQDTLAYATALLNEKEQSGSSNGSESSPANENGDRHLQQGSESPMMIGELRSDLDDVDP
How it was run: as §1

USP25 = biological target: T3, USP25 (UniProt Q9UHP3)
T3 sequence (whole entry): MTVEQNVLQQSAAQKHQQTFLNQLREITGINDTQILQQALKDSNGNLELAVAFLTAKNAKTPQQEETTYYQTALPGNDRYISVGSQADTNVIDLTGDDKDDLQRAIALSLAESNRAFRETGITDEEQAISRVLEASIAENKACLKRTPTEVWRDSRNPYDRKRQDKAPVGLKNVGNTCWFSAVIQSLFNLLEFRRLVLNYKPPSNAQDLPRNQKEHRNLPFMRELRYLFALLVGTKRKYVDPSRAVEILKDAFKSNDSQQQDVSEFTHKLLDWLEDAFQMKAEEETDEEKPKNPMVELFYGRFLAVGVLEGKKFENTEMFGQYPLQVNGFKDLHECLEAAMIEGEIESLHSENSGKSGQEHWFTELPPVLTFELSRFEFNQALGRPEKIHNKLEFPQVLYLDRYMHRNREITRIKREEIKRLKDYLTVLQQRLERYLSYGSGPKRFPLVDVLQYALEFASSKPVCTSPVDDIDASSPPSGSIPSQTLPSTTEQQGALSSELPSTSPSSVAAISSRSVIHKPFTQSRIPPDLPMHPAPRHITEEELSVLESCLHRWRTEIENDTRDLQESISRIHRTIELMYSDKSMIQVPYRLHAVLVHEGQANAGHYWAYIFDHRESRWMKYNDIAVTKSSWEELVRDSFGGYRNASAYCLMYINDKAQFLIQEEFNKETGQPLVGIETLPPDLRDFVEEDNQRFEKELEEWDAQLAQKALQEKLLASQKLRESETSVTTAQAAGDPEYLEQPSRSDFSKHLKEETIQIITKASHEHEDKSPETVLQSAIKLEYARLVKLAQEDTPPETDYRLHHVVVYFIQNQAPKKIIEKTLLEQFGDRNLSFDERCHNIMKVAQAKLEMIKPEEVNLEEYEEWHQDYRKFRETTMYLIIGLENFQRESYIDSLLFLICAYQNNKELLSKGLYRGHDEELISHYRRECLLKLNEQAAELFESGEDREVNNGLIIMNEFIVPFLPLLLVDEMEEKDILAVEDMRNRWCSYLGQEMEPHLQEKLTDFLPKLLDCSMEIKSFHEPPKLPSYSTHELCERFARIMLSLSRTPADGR
How it was run: as §1

USP28 = biological target: T4, USP28 (UniProt Q96RU2)
T4 sequence (whole entry): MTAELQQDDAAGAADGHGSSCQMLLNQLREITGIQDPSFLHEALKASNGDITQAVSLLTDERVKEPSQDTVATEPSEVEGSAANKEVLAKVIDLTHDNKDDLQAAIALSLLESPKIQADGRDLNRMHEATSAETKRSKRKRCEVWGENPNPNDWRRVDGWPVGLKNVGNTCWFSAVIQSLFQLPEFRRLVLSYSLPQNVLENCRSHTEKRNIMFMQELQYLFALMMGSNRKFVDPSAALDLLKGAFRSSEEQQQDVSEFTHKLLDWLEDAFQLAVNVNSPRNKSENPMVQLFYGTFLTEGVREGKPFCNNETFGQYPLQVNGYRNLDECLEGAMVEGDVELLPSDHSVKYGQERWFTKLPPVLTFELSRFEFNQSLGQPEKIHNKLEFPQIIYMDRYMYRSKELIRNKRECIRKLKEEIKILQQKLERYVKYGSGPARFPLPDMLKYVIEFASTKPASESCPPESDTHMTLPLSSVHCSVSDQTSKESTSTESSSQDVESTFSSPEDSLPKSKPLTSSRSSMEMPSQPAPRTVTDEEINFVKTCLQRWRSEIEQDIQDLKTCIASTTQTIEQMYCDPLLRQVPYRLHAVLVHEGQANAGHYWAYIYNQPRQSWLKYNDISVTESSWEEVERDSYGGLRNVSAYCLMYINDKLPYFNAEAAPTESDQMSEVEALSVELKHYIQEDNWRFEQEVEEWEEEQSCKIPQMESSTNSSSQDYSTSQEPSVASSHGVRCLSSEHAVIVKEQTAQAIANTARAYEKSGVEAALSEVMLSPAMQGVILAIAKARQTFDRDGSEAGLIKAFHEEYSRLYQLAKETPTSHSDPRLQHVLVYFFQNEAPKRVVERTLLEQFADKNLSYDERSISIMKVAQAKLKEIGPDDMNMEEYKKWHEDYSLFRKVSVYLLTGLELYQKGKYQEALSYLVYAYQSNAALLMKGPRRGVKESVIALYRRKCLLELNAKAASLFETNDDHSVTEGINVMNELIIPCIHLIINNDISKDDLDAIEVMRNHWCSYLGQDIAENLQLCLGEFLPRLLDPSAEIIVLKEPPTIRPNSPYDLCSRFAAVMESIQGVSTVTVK
How it was run: as §1

Measured: log2 ratio of Biotin-Ahx-Ub-VS probe labelling

Cc1cnc2[nH]cc(CCNC(=O)CCl)c2c1
inactive: USP19 -0.044 | USP22 -0.375 | USP24 -0.209 | USP25 -0.347 | USP28 -0.759
